# Experimental data from PubChem BioAssay (EPA / NIEHS).
# Inconclusive results are not listed. Activity calls are given as the source filed them. Rule for the calls, unless noted: active = hit-call score of the fitted dose curve at least 0.9, where 1 is the maximum; inactive = score below 0.9.
# What was measured:
# [1] = ATG_DR4_LXR_CIS: Attagene CIS-FACTORIAL HepG2 Assay for human Liver X Receptor (LXR), DR4 submotif (AID 2282929); settings: HepG2 Attagene DR4 cis-reporter, mRNA transcription; actives raise or lower the signal
# How it was run: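 Endogenous factor activity at a DR4 cis-element is read as reporter mRNA in transiently transfected HepG2 cells. Exposure lasts 24 h; transcripts are amplified, fluorescently labelled and sized by capillary electrophoresis, with DMSO as baseline.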
# [2] = ATG_AP_1_CIS: Attagene CIS-FACTORIAL HepG2 Assay for human Activator Protein 1 (AP-1) (AID 2282931); settings: HepG2 Attagene cis-factorial AP-1 reporter mRNA; actives raise or lower the signal
# How it was run: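 Fluorescence of labelled PCR fragments separated by capillary electrophoresis gives reporter mRNA levels. HepG2 with transfected cis-regulated reporter units, 24 h exposure; DMSO serves as baseline for bidirectional curve fits.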
# [3] = molecular target: Hepatocyte nuclear factor 3-beta (Homo sapiens) (UniProt Q9Y261); assay: ATG_FoxA2_CIS: Attagene CIS-FACTORIAL HepG2 Assay for human Forkhead box A2 (FOXA2) (AID 2282942); settings: HepG2 cis-reporter transcription factor activity, 24 h; actives raise or lower the signal
# How it was run: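 Cells: HepG2, transient multiplex reporter transfection. Exposure 24 h. Detection: reporter-specific RT-PCR, fluorescent labelling, restriction digest, capillary electrophoresis. Analysis: bidirectional curve fit, DMSO as negative control.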
# [4] = molecular target: Hypoxia-inducible factor 1-alpha (Homo sapiens) (UniProt Q16665); assay: ATG_HIF1a_CIS: Attagene CIS-FACTORIAL HepG2 Assay for human Hypoxia Inducible Factor 1 (HIF1A) (AID 2282951); settings: HepG2 Attagene cis-factorial HIF1a reporter transcription; actives raise or lower the signal
# How it was run: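 HepG2, transient cis-reporter library, 24 h dosing. RNA → RT (oligo dT) → PCR → 6-FAM primer extension → HpaI → CE. Bidirectional curve fit vs DMSO.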
# [5] = molecular target: Heat shock factor protein 1 (Homo sapiens) (UniProt Q00613); assay: ATG_HSE_CIS: Attagene CIS-FACTORIAL HepG2 Assay for human Heat Shock Transcription Factor 1 (HSE) (AID 2282953); settings: HepG2 HSE cis-reporter, Attagene RNA transcription; actives raise or lower the signal
# How it was run: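 After a 24 h incubation with test chemical, transfected HepG2 cells were harvested for RNA; reporter transcripts were measured by RT-PCR and capillary electrophoresis. Values reflect gain or loss of signal relative to DMSO.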
# [6] = ATG_RORE_CIS: Attagene CIS-FACTORIAL HepG2 Assay for human RAR-related Orphan Receptor Element (RORE) (AID 2282959); settings: HepG2 Attagene cis-factorial RORE reporter, mRNA; actives raise or lower the signal
# How it was run: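 Multiplexed reporter assay measuring mRNA induction from a cis promoter element in transiently transfected HepG2 cells after 24 h treatment. Detection via RT-PCR and capillary electrophoresis fluorescence; DMSO serves as baseline.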
# [7] = molecular target: Signal transducer and activator of transcription 3 (Homo sapiens) (UniProt P40763); assay: ATG_STAT3_CIS: Attagene CIS-FACTORIAL HepG2 Assay for human Signal Transducer and Activator of Transcription 3 (STAT3) (AID 2282963); settings: HepG2, Attagene cis-factorial STAT3 reporter transcription; actives raise or lower the signal
# How it was run: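 Fluorescence intensity of 6-FAM-labelled reporter fragments, separated by capillary electrophoresis after RT-PCR, gave the signal. Cells were HepG2 transfected with cis-element reporter units and treated 24 h; fitting was bidirectional relative to DMSO.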
# [8] = ATG_TCF_b_cat_CIS: Attagene CIS-FACTORIAL HepG2 Assay for human T-Cell-Factor with beta-catenin (TCF/b-cat) (AID 2282965); settings: HepG2 TCF/beta-catenin cis-reporter transcription, actives raise or lower the signal
# How it was run: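 HepG2 cells transiently transfected with cis-promoter-driven multiplexed reporter units; reporter mRNA measured 24 h after dosing by RT-PCR, FAM labelling, HpaI digestion and capillary electrophoresis. Bidirectional fitting relative to DMSO baseline.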
# [9] = ATG_TAL_CIS: Attagene CIS-FACTORIAL HepG2 Assay for human TAL Basal Promoter (AID 2282966); settings: HepG2 Attagene cis-factorial TAL promoter reporter; actives raise or lower the signal;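 note: background control endpoint measuring basal TAL promoter reporter mRNA not a specific factor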
# How it was run: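 Background-control endpoint: basal TAL promoter reporter transcripts in transiently transfected HepG2, measured 24 h after dosing. Read-out by RT-PCR with fluorescent primer extension and capillary electrophoresis; gain or loss of signal fitted relative to DMSO.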
# [10] = ATG_TGFb_CIS: Attagene CIS-FACTORIAL HepG2 Assay for human Transforming Growth Factor (TGF) (AID 2282967); settings: HepG2 Attagene CIS TGFb reporter, mRNA transcription; actives raise or lower the signal
# How it was run: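 Transcript-level reporter readout: HepG2 transfectants, 24 h exposure, RNA to cDNA, reporter-specific PCR, fluorescent primer extension, capillary sizing against ROX standards. Gain- or loss-of-signal relative to DMSO.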
# [11] = ATG_VDRE_CIS: Attagene CIS-FACTORIAL HepG2 Assay for human Vitamin D Receptor Element (VDRE) (AID 2282968); settings: HepG2 VDRE cis-reporter transcription, actives raise or lower the signal
# How it was run: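 Compounds were applied for 24 h to HepG2 cells transfected with promoter-regulated reporter units. Total RNA was reverse-transcribed, and reporter amplicons were fluorescently labelled and sized by capillary electrophoresis.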
# [12] = molecular target: X-box-binding protein 1 (Homo sapiens) (UniProt P17861); assay: ATG_Xbp1_CIS: Attagene CIS-FACTORIAL HepG2 Assay for human X-box Binding Protein 1 (XBP1) (AID 2282972); settings: HepG2 XBP1 cis-element reporter, Attagene multiplex; actives raise or lower the signal
# How it was run: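 Human hepatoma HepG2, cis-element reporter system, 24 h treatment; mRNA quantified by RT-PCR/CE fluorescence; fit relative to DMSO.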
# [13] = molecular target: Transcriptional activator Myb (Homo sapiens) (UniProt P10242); assay: ATG_Myb_CIS: Attagene CIS-FACTORIAL HepG2 Assay for human Myeloblastosis (Myb) Proto-Oncogene Transcription Factor (AID 2282986); settings: HepG2 Attagene CIS-FACTORIAL Myb reporter transcription; actives raise or lower the signal
# How it was run: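 Endogenous transcription factor activity at a Myb-responsive cis element is reported in human liver HepG2 cells after 24 h chemical treatment. Reporter mRNA is detected by RT-PCR and capillary electrophoresis fluorescence, with DMSO as baseline.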
# [14] = molecular target: Nuclear respiratory factor 1 (Homo sapiens) (UniProt Q16656); assay: ATG_NRF1_CIS: Attagene CIS-FACTORIAL HepG2 Assay for human Nuclear Respiratory Factor 1 (NRF1) Orphan Gene (AID 2282987); settings: HepG2 NRF1 cis-element reporter, Attagene multiplex; actives raise or lower the signal
# How it was run: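 Human hepatoma HepG2 cells carrying transfected promoter-regulated reporter units were incubated with test chemicals for 24 h. Reporter transcripts were measured by RT-PCR plus capillary electrophoresis, and endpoints derived by bidirectional fitting with DMSO as baseline.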
# [15] = molecular target: Myc proto-oncogene protein (Homo sapiens) (UniProt P01106); assay: ATG_Myc_CIS: Attagene CIS-FACTORIAL HepG2 Assay for human Myelocytomatosis (Myc) Proto-Oncogene Transcription Factor (AID 2282990); settings: HepG2, Attagene cis-reporter transcription factor activity; actives raise or lower the signal
# How it was run: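 Transiently transfected HepG2 cells bearing cis-promoter reporter units for endogenous transcription factors; 24 h exposure. Reporter mRNA measured by RT-PCR, 6-FAM primer extension, HpaI cut and capillary electrophoresis; bidirectional fit relative to DMSO.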
# [16] = ATG_NRF2_ARE_CIS: Attagene CIS-FACTORIAL HepG2 Assay for human Nuclear Factor Erythroid 2 Related Factor 2 (NFR2) response to Antioxidant Response Elements (ARE) (AID 2282992); settings: HepG2 Attagene ARE/NRF2 reporter, transcription factor activity; actives raise or lower the signal
# How it was run: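 Fluorescence intensity of reporter-specific cDNA fragments, separated by capillary electrophoresis, reflects mRNA induction in transfected HepG2 cells at 24 h. Activity is fitted bidirectionally, DMSO serving as baseline.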
# [17] = molecular target: Nuclear receptor subfamily 1 group I member 2 (Homo sapiens) (UniProt O75469); assay: ATG_PXR_TRANS: Attagene TRANS-FACTORIAL HepG2 Assay for human Pregnane X Receptor (PXR) (AID 2283008; active = hit-call score of the fitted dose curve at least 0.9, where 1 is the maximum)
# How it was run: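 Transient HepG2 transfectants carrying multiplexed reporter transcription units; PXR activity read through a Gal4 chimera. 24 h exposure. RT-PCR/CE fluorescence; upward curve fit referenced to DMSO.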
# [18] = ATG_XTT_Cytotoxicity: Cytotoxicity Assessment in the Attagene TRANS-FACTORIAL HepG2 Assay (AID 2283584; active = hit-call score of the fitted dose curve at least 0.9, where 1 is the maximum;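 for AC50: cells exposed to compound for 24 h before reading; active means loss of viability signal versus DMSO baseline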)
# How it was run: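 Viability endpoint from XTT after 24 h chemical exposure of reporter-transfected human HepG2 liver cells; signal loss fitted relative to DMSO negative control.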
# [19] = ATG_Oct_MLP_CIS: Attagene CIS-FACTORIAL HepG2 Assay for human Octamer-Binding Transcription Factor (Oct) (AID 2282993); settings: HepG2 Attagene cis-factorial Oct reporter, mRNA; actives raise or lower the signal
# How it was run: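 Cells of the HepG2 line express promoter-controlled reporter sequences whose mRNA levels, after 24 h treatment, are measured by RT-PCR and capillary electrophoresis. Increases and decreases are scored relative to DMSO.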
# [20] = molecular target: Cellular tumor antigen p53 (Homo sapiens) (UniProt P04637); assay: ATG_p53_CIS: Attagene CIS-FACTORIAL HepG2 Assay for human p53 Transcription Factor (AID 2282994); settings: HepG2 p53 cis-element reporter, Attagene mRNA; actives raise or lower the signal
# How it was run: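 Transiently transfected HepG2 (multiple cis reporter transcription units); exposure 24 h; reporter RNA via RT-PCR, 6-FAM extension, 2 h HpaI digest at 37 C, CE detection; DMSO baseline.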
# Myc proto-oncogene protein (Homo sapiens), sequence (P01106 whole entry, looked up): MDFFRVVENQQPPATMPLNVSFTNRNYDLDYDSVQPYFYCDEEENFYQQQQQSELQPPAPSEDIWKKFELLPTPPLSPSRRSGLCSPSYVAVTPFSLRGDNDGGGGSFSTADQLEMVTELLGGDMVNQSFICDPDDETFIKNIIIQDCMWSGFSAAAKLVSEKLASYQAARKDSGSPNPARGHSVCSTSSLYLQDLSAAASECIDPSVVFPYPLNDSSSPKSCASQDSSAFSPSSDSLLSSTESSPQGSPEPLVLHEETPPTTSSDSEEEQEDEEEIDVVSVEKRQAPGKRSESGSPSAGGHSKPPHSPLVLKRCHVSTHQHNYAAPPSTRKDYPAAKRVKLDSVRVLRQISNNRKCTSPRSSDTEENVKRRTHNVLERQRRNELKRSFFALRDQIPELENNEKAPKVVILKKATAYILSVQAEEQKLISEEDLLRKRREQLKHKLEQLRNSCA
# Nuclear respiratory factor 1 (Homo sapiens), sequence (Q16656 whole entry, looked up): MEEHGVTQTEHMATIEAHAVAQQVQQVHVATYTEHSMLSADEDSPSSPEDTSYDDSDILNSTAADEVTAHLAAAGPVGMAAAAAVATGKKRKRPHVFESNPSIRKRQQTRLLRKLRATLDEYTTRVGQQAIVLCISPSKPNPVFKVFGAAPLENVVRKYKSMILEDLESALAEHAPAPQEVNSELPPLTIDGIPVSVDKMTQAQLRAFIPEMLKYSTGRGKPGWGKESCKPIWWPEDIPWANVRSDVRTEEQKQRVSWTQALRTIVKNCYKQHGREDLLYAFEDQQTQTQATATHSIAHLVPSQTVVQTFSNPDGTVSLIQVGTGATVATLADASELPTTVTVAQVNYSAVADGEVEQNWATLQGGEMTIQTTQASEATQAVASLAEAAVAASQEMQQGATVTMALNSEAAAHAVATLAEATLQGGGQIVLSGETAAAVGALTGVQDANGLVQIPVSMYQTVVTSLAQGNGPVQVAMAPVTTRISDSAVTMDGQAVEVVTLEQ
# Heat shock factor protein 1 (Homo sapiens), sequence (Q00613 whole entry, looked up): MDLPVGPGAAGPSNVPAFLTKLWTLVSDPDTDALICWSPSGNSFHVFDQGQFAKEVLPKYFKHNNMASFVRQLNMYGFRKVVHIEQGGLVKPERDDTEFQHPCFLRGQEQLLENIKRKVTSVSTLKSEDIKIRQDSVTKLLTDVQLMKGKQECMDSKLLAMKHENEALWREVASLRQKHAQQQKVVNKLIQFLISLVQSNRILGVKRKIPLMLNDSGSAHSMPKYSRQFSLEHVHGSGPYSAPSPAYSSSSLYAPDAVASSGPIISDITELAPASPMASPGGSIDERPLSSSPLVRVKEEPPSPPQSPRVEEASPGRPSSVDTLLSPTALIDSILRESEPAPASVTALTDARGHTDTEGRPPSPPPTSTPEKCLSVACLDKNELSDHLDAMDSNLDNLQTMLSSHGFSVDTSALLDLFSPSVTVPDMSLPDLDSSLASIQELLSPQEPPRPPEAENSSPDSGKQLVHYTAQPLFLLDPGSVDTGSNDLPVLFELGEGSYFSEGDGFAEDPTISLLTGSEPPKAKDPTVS
# Hepatocyte nuclear factor 3-beta (Homo sapiens), sequence (Q9Y261 whole entry, looked up): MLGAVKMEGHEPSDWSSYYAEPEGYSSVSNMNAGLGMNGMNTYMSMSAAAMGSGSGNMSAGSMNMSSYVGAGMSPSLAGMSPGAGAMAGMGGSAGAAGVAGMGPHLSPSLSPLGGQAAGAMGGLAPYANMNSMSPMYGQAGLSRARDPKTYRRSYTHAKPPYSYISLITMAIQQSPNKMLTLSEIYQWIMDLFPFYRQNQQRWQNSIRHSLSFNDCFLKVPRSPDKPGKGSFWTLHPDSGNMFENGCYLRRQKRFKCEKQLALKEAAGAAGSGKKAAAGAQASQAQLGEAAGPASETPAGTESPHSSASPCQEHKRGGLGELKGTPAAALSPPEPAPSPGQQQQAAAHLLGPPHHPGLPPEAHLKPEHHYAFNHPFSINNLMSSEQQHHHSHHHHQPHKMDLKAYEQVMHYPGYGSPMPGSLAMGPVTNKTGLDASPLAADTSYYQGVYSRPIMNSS
# Hypoxia-inducible factor 1-alpha (Homo sapiens), sequence (Q16665 whole entry, looked up): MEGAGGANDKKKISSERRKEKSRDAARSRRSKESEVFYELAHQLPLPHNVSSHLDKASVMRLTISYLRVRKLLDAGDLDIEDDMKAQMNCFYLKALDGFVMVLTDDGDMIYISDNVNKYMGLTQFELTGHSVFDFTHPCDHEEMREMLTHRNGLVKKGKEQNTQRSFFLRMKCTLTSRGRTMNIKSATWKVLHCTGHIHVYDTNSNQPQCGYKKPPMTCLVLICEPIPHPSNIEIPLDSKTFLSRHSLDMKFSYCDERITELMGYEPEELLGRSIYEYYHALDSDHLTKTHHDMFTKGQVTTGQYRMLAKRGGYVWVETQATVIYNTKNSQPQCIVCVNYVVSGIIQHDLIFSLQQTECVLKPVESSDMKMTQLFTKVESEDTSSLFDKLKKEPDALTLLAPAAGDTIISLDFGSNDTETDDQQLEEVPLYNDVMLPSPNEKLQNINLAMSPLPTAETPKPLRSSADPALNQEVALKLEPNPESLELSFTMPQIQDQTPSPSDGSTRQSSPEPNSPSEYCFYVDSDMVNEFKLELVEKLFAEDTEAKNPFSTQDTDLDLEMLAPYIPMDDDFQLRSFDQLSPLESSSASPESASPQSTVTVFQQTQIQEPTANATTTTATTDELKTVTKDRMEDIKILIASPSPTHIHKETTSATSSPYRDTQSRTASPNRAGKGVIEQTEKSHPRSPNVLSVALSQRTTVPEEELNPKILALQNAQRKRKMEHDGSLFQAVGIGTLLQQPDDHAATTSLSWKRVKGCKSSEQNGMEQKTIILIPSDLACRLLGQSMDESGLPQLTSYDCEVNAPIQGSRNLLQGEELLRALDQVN
# Transcriptional activator Myb (Homo sapiens), sequence (P10242 whole entry, looked up): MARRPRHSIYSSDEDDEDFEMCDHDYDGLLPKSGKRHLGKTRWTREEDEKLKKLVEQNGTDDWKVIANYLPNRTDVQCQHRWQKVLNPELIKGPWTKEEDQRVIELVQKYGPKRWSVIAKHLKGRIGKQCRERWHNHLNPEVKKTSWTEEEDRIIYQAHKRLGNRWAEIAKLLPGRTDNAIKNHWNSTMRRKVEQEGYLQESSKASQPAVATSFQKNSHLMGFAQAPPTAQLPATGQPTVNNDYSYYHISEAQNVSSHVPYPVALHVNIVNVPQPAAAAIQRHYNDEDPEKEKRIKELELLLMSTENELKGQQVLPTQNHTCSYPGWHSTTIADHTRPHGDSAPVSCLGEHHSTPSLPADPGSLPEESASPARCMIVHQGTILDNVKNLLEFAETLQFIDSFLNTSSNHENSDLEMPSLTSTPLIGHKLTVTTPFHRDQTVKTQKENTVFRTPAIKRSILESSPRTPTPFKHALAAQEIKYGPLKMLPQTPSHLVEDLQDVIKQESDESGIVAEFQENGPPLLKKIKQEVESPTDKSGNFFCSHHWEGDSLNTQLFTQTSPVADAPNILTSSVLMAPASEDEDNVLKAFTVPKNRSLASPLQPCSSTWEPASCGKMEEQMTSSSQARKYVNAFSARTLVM
# Nuclear receptor subfamily 1 group I member 2 (Homo sapiens), sequence (O75469 whole entry, looked up, the tested form may be a part): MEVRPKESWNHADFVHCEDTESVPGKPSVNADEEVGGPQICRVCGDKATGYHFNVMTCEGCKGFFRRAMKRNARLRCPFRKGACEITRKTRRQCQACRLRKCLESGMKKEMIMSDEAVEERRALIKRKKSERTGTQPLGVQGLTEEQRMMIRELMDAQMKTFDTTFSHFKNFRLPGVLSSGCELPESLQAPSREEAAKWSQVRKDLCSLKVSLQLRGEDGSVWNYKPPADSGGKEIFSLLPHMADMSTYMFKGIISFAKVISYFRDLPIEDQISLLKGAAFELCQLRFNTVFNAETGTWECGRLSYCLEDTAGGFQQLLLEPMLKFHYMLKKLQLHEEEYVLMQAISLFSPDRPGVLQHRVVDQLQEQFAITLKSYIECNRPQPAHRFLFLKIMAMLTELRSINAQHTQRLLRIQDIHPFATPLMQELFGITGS
# X-box-binding protein 1 (Homo sapiens), sequence (P17861 whole entry, looked up): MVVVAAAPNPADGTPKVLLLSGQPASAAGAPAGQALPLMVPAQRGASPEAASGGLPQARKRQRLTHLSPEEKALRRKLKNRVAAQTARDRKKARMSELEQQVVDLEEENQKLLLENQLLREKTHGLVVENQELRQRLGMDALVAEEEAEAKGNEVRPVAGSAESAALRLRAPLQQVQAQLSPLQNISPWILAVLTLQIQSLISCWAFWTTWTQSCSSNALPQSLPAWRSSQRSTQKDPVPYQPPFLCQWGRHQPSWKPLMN
# Signal transducer and activator of transcription 3 (Homo sapiens), sequence (P40763 whole entry, looked up, the tested form may be a part): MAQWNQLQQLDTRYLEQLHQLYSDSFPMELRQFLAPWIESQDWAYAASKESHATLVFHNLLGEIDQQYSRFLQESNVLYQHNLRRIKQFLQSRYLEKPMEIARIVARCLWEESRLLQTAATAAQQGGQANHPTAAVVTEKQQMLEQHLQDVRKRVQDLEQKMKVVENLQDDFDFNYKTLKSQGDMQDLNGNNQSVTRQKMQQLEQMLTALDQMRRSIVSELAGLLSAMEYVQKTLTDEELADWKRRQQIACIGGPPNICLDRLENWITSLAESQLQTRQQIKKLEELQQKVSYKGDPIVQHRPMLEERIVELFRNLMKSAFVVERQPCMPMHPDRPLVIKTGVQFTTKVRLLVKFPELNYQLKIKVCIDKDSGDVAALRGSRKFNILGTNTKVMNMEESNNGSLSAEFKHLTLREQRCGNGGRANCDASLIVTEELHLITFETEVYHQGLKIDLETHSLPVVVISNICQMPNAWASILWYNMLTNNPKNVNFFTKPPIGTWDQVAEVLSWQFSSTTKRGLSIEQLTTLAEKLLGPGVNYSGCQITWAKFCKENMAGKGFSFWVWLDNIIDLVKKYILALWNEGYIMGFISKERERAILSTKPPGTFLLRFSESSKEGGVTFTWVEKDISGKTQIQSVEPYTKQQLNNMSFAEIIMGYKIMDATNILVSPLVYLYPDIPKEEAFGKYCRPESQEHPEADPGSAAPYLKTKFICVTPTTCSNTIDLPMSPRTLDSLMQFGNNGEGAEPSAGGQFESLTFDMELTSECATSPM
structure (smiles),measurement,setting,value
CCCCCCCC#N,outcome,[1],inactive
same,outcome,[2],inactive
same,outcome,[3],inactive
same,outcome,[4],inactive
same,outcome,[5],inactive
same,outcome,[6],inactive
same,outcome,[7],inactive
same,outcome,[8],inactive
same,outcome,[9],inactive
same,outcome,[10],inactive
same,outcome,[11],inactive
same,outcome,[12],inactive
same,outcome,[13],inactive
same,outcome,[14],inactive
same,outcome,[15],inactive
same,outcome,[16],inactive
same,outcome,[17],inactive
same,outcome,[18],inactive
CCCN[C@H]1CCc2nc(N)sc2C1,outcome,[1],inactive
same,outcome,[3],inactive
same,outcome,[4],inactive
same,outcome,[5],inactive
same,outcome,[6],inactive
same,outcome,[7],inactive
same,outcome,[8],inactive
same,outcome,[9],inactive
same,outcome,[10],inactive
same,outcome,[11],inactive
same,outcome,[12],inactive
same,outcome,[13],inactive
same,outcome,[14],inactive
same,outcome,[15],inactive
same,outcome,[16],inactive
same,outcome,[19],inactive
same,outcome,[20],inactive
CC(=O)CCc1ccccc1,outcome,[1],inactive
same,outcome,[2],inactive
same,outcome,[3],inactive
same,outcome,[4],inactive
same,outcome,[5],inactive
same,outcome,[6],inactive
same,outcome,[7],inactive
same,outcome,[8],inactive
same,outcome,[9],inactive
same,outcome,[10],inactive
same,outcome,[11],inactive
same,outcome,[12],inactive
same,outcome,[13],inactive
same,outcome,[14],inactive
same,outcome,[15],inactive
same,outcome,[16],inactive
same,outcome,[20],inactive
same,outcome,[17],inactive
same,outcome,[18],inactive
Cc1ccccc1S(=O)(=O)O,outcome,[1],inactive
same,outcome,[2],inactive
same,outcome,[3],inactive
same,outcome,[4],inactive
same,outcome,[5],inactive
same,outcome,[6],inactive
same,outcome,[7],inactive
same,outcome,[8],inactive
same,outcome,[9],inactive
same,outcome,[10],inactive
same,outcome,[12],inactive
same,outcome,[13],inactive
same,outcome,[14],inactive
same,outcome,[15],inactive
same,outcome,[16],inactive
same,outcome,[19],inactive
same,outcome,[20],inactive
same,outcome,[18],inactive
CC1=NN(c2cc(Cl)c(S(=O)(=O)O)cc2Cl)C(=O)C1N=Nc1ccc(S(=O)(=O)O)cc1 (configuration not stated),outcome,[1],inactive
same,outcome,[3],inactive
same,outcome,[4],inactive
same,outcome,[5],inactive
same,outcome,[6],inactive
same,outcome,[7],inactive
same,outcome,[8],inactive
same,outcome,[9],inactive
same,outcome,[10],inactive
same,outcome,[11],inactive
same,outcome,[12],inactive
same,outcome,[13],inactive
same,outcome,[14],inactive
same,outcome,[15],inactive
same,outcome,[16],inactive
same,outcome,[19],inactive
same,outcome,[20],inactive
same,outcome,[17],inactive
same,outcome,[18],inactive
CN(C)CCCN1c2ccccc2CCc2ccc(Cl)cc21,outcome,[1],inactive
same,outcome,[3],inactive
same,outcome,[5],inactive
same,outcome,[6],inactive
same,outcome,[7],inactive
same,AC50,[8],7.29 µM (active)
same,outcome,[9],inactive
same,outcome,[10],inactive
same,AC50,[11],10.4 µM (active)
same,outcome,[12],inactive
same,outcome,[13],inactive
same,outcome,[14],inactive
same,outcome,[15],inactive
same,AC50,[16],17.7 µM (active)
same,outcome,[19],inactive
same,AC50,[20],4.07 µM (active)
same,outcome,[17],inactive
same,AC50,[18],25.7 µM (active)
C=CC(C)(CCC=C(C)C)OC(=O)c1ccccc1 (configuration not stated),AC50,[1],34.2 µM (active)
same,AC50,[2],127 µM (active)
same,outcome,[3],inactive
same,outcome,[4],inactive
same,outcome,[5],inactive
same,outcome,[6],inactive
same,outcome,[7],inactive
same,outcome,[8],inactive
same,outcome,[9],inactive
same,outcome,[10],inactive
same,outcome,[12],inactive
same,outcome,[13],inactive
same,outcome,[14],inactive
same,AC50,[15],131 µM (active)
same,AC50,[16],98 µM (active)
same,outcome,[19],inactive
same,outcome,[20],inactive
same,AC50,[17],8.68 µM (active)
same,outcome,[18],inactive
CCCCCCCCCCC1CO1 (configuration not stated),outcome,[1],inactive
same,outcome,[3],inactive
same,outcome,[4],inactive
same,outcome,[5],inactive
same,outcome,[6],inactive
same,outcome,[7],inactive
same,outcome,[8],inactive
same,outcome,[9],inactive
same,outcome,[10],inactive
same,outcome,[11],inactive
same,outcome,[12],inactive
same,outcome,[13],inactive
same,outcome,[14],inactive
same,outcome,[15],inactive
same,AC50,[16],128 µM (active)
same,outcome,[19],inactive
same,outcome,[20],inactive
same,outcome,[17],inactive
same,outcome,[18],inactive
